Results on 40 compounds are retold here after PubChem BioAssay (NCATS).

Results filed as inconclusive are left out. Unmarked numbers belong to inactive results. Active and inactive are the calls of the source. Calls come from the whole dose curve; as a rule, active = well fitted inhibition curve with a large enough effect; inconclusive = small, poorly fitted or top-dose-only effect; inactive = flat fitted curve, though single readings scatter.
% is set by controls: 0 for no effect and ±100 for the full control effect; potency is the fitted concentration of half-maximal effect.

The target of this assay is Ubiquitin carboxyl-terminal hydrolase 1 (Homo sapiens) (UniProt O94782). The assay can be described thus: Inhibitors of USP1/UAF1: Pilot qHTS (AID 504865).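 For activity change, negative = inhibition: rhodamine fluorescence freed from ubiquitin-rhodamine substrate followed over time; top concentration of the series differs between compounds.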 Note: nearly all actives have a fitted effect of over 35% in size. As to conditions: purified USP1/UAF1, Ub-rhodamine cleavage fluorescence; series mostly up to 114 µM; activity change, negative = inhibition: at the top concentration. The text has this: Deubiquitinating enzymes (DUBs) are a class of enzymes that can cleave isopeptide bond formed between the C-terminal carboxylate of ubiquitin and a lysine side-chain amino group on the target protein. Among them, ubiquitin specific proteases (USPs) constitute the largest DUB family. Human USPs are emerging as promising targets for pharmacological intervention because of their connection to a number of human diseases, including prostate, colon and breast cancer (1, 2), pediatric acute lymphoblastic leukemia (3), and familial cylindromatosis (4). The advantage of inhibiting USPs lies in the potential specificity of therapeutic intervention that can lead to better efficacy and reduce nonspecific side effects.
Ubiquitin carboxyl-terminal hydrolase 1 (Homo sapiens), sequence (O94782 whole entry, looked up): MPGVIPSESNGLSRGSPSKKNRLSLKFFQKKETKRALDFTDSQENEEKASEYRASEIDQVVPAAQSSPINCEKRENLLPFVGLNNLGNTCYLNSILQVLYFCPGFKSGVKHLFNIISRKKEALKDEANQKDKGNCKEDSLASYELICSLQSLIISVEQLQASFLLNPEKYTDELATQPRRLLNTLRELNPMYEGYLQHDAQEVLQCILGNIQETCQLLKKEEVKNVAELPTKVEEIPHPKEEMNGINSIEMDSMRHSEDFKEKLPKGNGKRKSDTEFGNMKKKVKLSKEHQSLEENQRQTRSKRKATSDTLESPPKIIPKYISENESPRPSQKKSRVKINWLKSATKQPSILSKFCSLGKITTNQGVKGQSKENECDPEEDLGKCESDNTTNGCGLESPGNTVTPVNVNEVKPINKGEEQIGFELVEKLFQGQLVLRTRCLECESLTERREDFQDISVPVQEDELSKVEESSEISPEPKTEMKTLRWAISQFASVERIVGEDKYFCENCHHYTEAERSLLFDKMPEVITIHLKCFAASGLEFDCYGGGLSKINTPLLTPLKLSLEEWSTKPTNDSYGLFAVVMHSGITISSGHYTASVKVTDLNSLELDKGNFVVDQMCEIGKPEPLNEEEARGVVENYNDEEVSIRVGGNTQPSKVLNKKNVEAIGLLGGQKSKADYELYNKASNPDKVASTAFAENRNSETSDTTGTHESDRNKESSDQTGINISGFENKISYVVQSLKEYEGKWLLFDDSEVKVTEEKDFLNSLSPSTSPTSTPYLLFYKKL
In a collaboration between the University of Delaware and the NIH Chemical Genomics Center, a high-throughput screen assay was developed to screen for USP1/UAF1 inhibitors. This miniaturized assay has a fluorescent read-out and is used to screen the NIH Molecular Libraries Small Molecule Repository (MLSMR) in order to identify a small molecule that inhibits USP1.
NIH Chemical Genomics Center [NCGC]
NIH Molecular Libraries Probe Centers Network [MLPCN]
Assay Submitter (PI): Zhihao Zhuang, University of Delaware
1. Priolo, C., et al. (2006) The isopeptidase USP2a protects human prostate cancer from apoptosis. Cancer Res 66, 8625-8632
2. Popov, N., et al. (2007) The ubiquitin-specific protease USP28 is required for MYC stability. Nat Cell Biol 9, 765-774
3. De Pitta, C., et al. (2005) A leukemia-enriched cDNA microarray platform identifies new transcripts with relevance to the biology of pediatric acute lymphoblastic leukemia. Haematologica 90, 890-898
4. Kovalenko, A., et al. (2003) The tumour suppressor CYLD negatively regulates NF-kappaB signalling by deubiquitination. Nature 424, 801-805
3 microliters of reagents (buffer in columns 3 and 4 as negative control and 1nM USP1/UAF1 complex in columns 1, 2, and 5-48) are dispensed into Greiner black solid bottom 1536-well assay plates. Compounds are then transferred via Kalypsys pin tool equipped with 1536-pin array (10nl slotted pins, V&P Scientific, San Diego, CA). Following an incubation step of 15 min at room temperature, 1ul of Ub-Rho substrate (150nM final concentration) is added to initiate the reaction. The plates are immediately centrifuged at 1000 rpm for 15 seconds, and subsequently transferred to a ViewLux high-throughput CCD imager (PerkinElmer) wherein kinetic measurements of fluorescence are acquired using 480 nm excitation/540 nm emission filter set (6 reads every 60 seconds, see Table 1). All reagents are diluted in an assay buffer consisting of 50mM HEPES (pH 7.8), 0.5mM EDTA, 0.1 mg/ml BSA, 1mM TCEP, and 0.01% Tween-20.
In general terms: qHTS replaces the single test concentration by a dilution series.
Consider `CNCC/C=C\c1cccnc1`, for which the “activity change, negative = inhibition” value was -4.08%. For the compound `c1ccc([C@H]2CNCc3ccccc32)cc1`, the “activity change, negative = inhibition” value was -1.85%.

Take `CC(C)(C)c1o[nH]c(=O)c1C[C@H](N)C(=O)O`: the “activity change, negative = inhibition” value was -16.1%. The same measure, in the same setting: in the case of `C[C@@H](N)Cn1ccc2cc(F)c(Cl)cc21` it was -13.8%. Same read-out and setting: in the case of `O[C@@H](Cc1ccncc1)C(Cl)(Cl)Cl` it was -8.63%; in that of `C[C@@H](C(=O)OC1C[C@H]2CC[C@@H](C1)N2C)c1ccc(Br)cc1` (stereo not given in full), -11.2%; in that of `CC[C@H]1CN2CCc3cc(OC)c(OC)cc3[C@H]2C[C@@H]1C[C@@H]1NCCc2cc(OC)c(OC)cc21`, -3.2%.

Turning to `CN1CC[C@@]2(c3cccc(O)c3)Cc3nc4ccccc4cc3C[C@H]2C1`, the “activity change, negative = inhibition” value is -7.24%. As to `COc1ccc2c3c([nH]c2c1)C(C)=NCC3`, the “activity change, negative = inhibition” value was -5.83% [at 54.9 µM]. Same read-out and setting: in the case of `CC(C)(O)[C@@H]1[C@H]2OC(=O)[C@@H]1[C@]1(O)C[C@H]3O[C@]34C(=O)O[C@H]2[C@@]14C` (tested in a mixture with another compound) it was -5.1%. For the compound `COc1ccc2[nH]cc(C3=CCNCC3)c2c1`, the Potency was 44.7 µM (active). In the case of `O=C(O)Cc1cccnc1C(=O)O`, the “activity change, negative = inhibition” value is -8.46%.

For `Brc1c(Br)c(Br)c2n[nH]nc2c1Br`, the Potency was 56.2 µM (active). In the case of `COc1ccc2c(c1)[nH]c1c(C)nccc12`, the “activity change, negative = inhibition” value is -14.5% [at 54.9 µM]. On the same count and under the same terms, the figure for `O=C(O)c1ccccc1-c1c2cc(Br)c(=O)cc-2oc2[c]([Hg])c(O)c(Br)cc12` is -29.2% [at 54.9 µM]; for `CN1C(=O)COc2c(C(=O)N[C@@H]3CN4CCC3CC4)cc(Cl)cc21` it is -10.1%. Take `C=C1[C@@H](O)C2C=CC[C@H](C)C(=O)[C@@](C)(O)C=C[C@@H](OC(C)=O)[C@@]23C(=O)N[C@H](Cc2ccccc2)[C@@H]3[C@@H]1C` (stereo not given in full): the “activity change, negative = inhibition” value was -5.56%. With `O=C(O)CNC(=O)C(CS)Cc1ccccc1` (stereo not given), the “activity change, negative = inhibition” value is -1.71%. Take `O[C@H]1CCCC[C@H]1N1CCC(c2ccccc2)CC1`: the “activity change, negative = inhibition” value was 4.87% [at 54.9 µM]. Regarding `N[C@H](CCP(=O)(O)O)C(=O)O`, the “activity change, negative = inhibition” value was -6.43%.

With `CCN1C[C@]2(COC(=O)c3ccccc3N3C(=O)C[C@H](C)C3=O)CC[C@H](OC)[C@@]34[C@@H]5C[C@H]6[C@H](OC)[C@H]5[C@](O)(C[C@@H]6OC)[C@@](O)([C@@H](OC)[C@@H]23)[C@@H]14`, the “activity change, negative = inhibition” value is -2.94%.

In the case of `N[C@H](Cc1o[nH]c(=O)c1Cl)C(=O)O`, the “activity change, negative = inhibition” value was -5.44%. Consider `C/C=C1/CN2CC[C@]34C(=C(C=O)[C@H]1C[C@@H]23)Nc1ccccc14`, for which the “activity change, negative = inhibition” value was -9.24%. Still for that read-out and setting: the figure for `CC(C)[C@@H]1CN[C@H](C(=O)O)[C@@H]1CC(=O)O` is 1.03%; for `COc1ccc(C[C@H]2NC[C@H](O)[C@@H]2OC(C)=O)cc1` it is -0.123%. For `O=CN1CCCCC1C1CC[C@H]2CCCCN2C1` (stereo not given in full), the “activity change, negative = inhibition” value was 0.539%. The same measure, in the same setting: in the case of `CN(C(=O)Cc1ccccc1)[C@H](CN1CCCC1)c1ccccc1` it was -7.07%; in that of `NC(N)=NCCCCCCCCCCN=C(N)N`, -14.4%; in that of `N[C@H](CCCCCP(=O)(O)O)C(=O)O`, -13.1%. As for `CCCCCCCCCC[N+](C)(C)CCCCCCCCCC`, the Potency was 31.6 µM (active). For `c1ccc(C[C@@H](c2ccccc2)N2CCCCC2)cc1`, the “activity change, negative = inhibition” value was -4.18%. For the compound `COc1ccn(C)c(=O)c1C#N`, the “activity change, negative = inhibition” value was 4.43% [at 54.9 µM].

As for `O=C(O)[C@@H]1C[C@H]2C[C@@H](CP(=O)(O)O)CC[C@H]2CN1`, the “activity change, negative = inhibition” value is -2.73%.

As for `O=C1Nc2cc(Cl)c(Cl)cc2N2CCNC[C@H]12`, the “activity change, negative = inhibition” value is -15.3%. Consider `COc1cc([C@@H]2c3cc4c(cc3[C@H](O)C3COC(=O)[C@@H]32)OCO4)cc(OC)c1OC` (stereo not given in full), for which the “activity change, negative = inhibition” value was -2.04%. As to `CCOC(OCC)P(=O)(O)CCCN`, the “activity change, negative = inhibition” value is 1.57%.

Consider `C=CC1CN2CCC1CC2C(O)c1ccnc2ccccc12` (stereo not given), for which the Potency result is “inactive”. Consider `CCN(CC)/[N+]([O-])=N/O`, for which the “activity change, negative = inhibition” value is -4.67%. For the compound `CC1CCCC(=O)CCC/C=C/c2cc(O)cc(O)c2C(=O)O1` (stereo not given), the “activity change, negative = inhibition” value was -9.25%.

As for `N[C@@H](CCCCP(=O)(O)O)C(=O)O`, the “activity change, negative = inhibition” value was -1.94%.
